# Assay results published in ChEMBL document CHEMBL3988442, “University of Dundee, Small-Polar-MMV Screening Library” (2021).
# For some assays here: Results with a measured potency or affinity are listed apart.
# Key:
# Parameters in all cases: scale not given: direction of the effect not stated beside the values
# [1] = target: Protein translocase subunit SecA (Escherichia coli (strain K12)) (UniProt P10408); assay: Assay to Identify E. coli SecA ATPase Inhibitors; assay type: functional; settings: 30 µM
# [2] = target: T1, Ubiquitin-activating enzyme e1, putative (Leishmania donovani (strain BPK282A1)) (UniProt E9BSI1); assay: Leishmania donovani Ubiquitin Activating Enzyme (LdE1); assay type: functional; settings: 30 µM
# T1 sequence (whole entry): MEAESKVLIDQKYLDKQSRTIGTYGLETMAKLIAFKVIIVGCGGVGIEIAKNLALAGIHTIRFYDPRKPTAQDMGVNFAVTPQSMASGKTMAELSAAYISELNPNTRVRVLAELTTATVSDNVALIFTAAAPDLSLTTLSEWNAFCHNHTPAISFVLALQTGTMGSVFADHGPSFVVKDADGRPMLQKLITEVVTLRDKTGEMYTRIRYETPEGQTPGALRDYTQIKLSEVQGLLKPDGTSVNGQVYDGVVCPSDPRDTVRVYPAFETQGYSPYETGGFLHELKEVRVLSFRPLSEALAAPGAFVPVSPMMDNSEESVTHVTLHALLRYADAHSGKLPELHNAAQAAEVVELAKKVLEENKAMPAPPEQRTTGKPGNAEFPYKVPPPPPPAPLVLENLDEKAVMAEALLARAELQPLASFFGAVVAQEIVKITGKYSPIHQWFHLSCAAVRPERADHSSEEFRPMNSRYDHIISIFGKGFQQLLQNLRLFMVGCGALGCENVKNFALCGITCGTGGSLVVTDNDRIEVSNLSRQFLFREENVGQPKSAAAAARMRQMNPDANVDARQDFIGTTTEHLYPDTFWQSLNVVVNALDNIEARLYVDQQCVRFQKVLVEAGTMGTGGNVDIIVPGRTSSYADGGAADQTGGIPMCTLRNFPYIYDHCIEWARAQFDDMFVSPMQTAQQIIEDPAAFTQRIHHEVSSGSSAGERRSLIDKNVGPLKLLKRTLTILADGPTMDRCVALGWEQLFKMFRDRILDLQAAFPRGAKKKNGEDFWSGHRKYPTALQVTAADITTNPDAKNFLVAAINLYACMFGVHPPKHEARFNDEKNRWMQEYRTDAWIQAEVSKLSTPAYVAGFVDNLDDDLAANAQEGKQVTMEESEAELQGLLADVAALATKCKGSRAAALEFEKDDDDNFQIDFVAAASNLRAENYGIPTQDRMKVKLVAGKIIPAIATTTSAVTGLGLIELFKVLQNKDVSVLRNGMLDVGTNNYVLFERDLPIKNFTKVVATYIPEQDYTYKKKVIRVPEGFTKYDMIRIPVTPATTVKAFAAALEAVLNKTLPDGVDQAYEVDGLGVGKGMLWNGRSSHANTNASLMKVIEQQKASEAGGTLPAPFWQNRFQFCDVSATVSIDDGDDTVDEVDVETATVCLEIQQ
# [3] = target: AMP-activated protein kinase, AMPK (Homo sapiens) (UniProt P54646+O43741+P54619+Q9UGJ0+Q9Y478+Q13131+Q9UGI9); assay: AMP-dependent Kinase enzyme assay. An in vitro enzyme assay that detects ADP turnover that is directly proportional to AMPK activity. This uses naive AMPK that is activated during the assay with MK-8722; assay type: functional; settings: 30 µM
# [4] = target: Sialic acid-binding Ig-like lectin 9 (Homo sapiens) (UniProt Q9Y336); assay: Hs-Siglec9 ALPHAscreen SOP 20170721; settings: 10 µM
# Trypanosoma cruzi = assay: Trypanosoma cruzi phosphomannomutase and mannose-1-phosphate guanylyltransferase assay; assay type: functional; settings: 10 µM
# [5] = target: T2, Arginase-2, mitochondrial (Homo sapiens) (UniProt P78540); assay: in vitro enzyme assay to detect the production of urea directly proportional to the activity of Arginase II; assay type: functional; settings: 33.3 µM; note: in the data most compounds retested in dose-response had high values
# T2 sequence (whole entry): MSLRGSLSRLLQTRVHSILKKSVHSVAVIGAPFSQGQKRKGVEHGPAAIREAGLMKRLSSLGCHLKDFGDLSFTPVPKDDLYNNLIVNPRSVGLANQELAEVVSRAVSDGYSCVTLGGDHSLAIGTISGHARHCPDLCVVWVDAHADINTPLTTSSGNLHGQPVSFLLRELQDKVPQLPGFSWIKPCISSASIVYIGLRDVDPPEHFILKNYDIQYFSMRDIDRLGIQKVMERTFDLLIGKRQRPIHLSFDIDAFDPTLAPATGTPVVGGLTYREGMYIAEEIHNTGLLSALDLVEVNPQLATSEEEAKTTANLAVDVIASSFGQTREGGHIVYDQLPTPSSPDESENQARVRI
# [6] = target: T3, Proteasome subunit beta (Trypanosoma cruzi) (UniProt O96673); assay: Trypanosoma cruzi proteasome chymotrypsin-like activity (TcProtChymo) assay.; note: in the data most compounds retested in dose-response had high values; assay type: functional; settings: 9.37 µM
# T3 sequence (whole entry): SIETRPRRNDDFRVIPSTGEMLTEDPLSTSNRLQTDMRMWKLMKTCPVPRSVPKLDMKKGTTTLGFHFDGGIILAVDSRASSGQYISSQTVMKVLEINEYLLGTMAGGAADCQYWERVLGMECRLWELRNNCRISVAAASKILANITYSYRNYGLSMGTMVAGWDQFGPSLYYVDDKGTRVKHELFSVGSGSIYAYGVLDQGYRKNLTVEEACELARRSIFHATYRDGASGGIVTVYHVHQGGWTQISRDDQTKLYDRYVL
# Homo sapiens = organism: Homo sapiens; assay: To identify inhibition of the IFN signalling (Jak-Stat) pathway via expression of an eGFP reporter gene under the control of an IFN-stimulated response element (ISRE) containing MxA promoter.; assay type: functional; settings: 30 µM
# [7] = target: T4, Tyrosyl-tRNA synthetase, putative (Trypanosoma cruzi (strain CL Brener)) (UniProt Q4DSP6); assay: Trypanosoma cruzi tyrosyl tRNA synthetase (TcYRS) _High Tyrosine SOP; assay type: functional; settings: 30 µM; note: in the data most compounds retested in dose-response had high values
# T4 sequence (whole entry): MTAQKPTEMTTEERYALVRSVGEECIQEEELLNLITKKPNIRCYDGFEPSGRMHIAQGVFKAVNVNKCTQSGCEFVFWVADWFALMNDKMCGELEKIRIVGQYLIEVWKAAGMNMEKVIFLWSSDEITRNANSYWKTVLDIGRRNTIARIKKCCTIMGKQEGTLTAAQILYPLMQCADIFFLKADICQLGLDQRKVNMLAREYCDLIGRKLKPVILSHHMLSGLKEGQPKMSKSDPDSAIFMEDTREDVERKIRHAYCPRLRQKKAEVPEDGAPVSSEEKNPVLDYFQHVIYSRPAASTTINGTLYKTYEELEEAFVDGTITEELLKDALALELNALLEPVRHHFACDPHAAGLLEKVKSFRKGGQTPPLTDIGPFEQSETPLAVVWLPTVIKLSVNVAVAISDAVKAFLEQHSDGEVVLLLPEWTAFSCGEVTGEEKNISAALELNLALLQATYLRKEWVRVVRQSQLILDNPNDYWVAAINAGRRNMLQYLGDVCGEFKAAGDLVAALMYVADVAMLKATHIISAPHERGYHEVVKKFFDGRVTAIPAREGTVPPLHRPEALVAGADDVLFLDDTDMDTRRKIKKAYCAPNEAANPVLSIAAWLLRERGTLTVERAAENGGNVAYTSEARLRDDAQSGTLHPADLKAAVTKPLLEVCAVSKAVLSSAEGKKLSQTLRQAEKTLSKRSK
# [8] = target: T4, Tyrosyl-tRNA synthetase, putative (Trypanosoma cruzi (strain CL Brener)); assay: Trypanosoma cruzi tyrosyl tRNA synthetase (TcYRS) SOP; assay type: functional; settings: 30 µM
# [9] = target: Chromo domain-containing protein 1 (Saccharomyces cerevisiae (strain ATCC 204508 / S288c) (Baker's yeast)) (UniProt P32657); assay: ScCHD-1 Enzyme Inhibition Assay; assay type: functional; settings: 30 µM; note: in the data most compounds retested in dose-response had high values
# Sequence of Chromo domain-containing protein 1 (Saccharomyces cerevisiae (strain ATCC 204508 / S288c) (Baker's yeast)) (P32657 whole entry, the tested form may be a part): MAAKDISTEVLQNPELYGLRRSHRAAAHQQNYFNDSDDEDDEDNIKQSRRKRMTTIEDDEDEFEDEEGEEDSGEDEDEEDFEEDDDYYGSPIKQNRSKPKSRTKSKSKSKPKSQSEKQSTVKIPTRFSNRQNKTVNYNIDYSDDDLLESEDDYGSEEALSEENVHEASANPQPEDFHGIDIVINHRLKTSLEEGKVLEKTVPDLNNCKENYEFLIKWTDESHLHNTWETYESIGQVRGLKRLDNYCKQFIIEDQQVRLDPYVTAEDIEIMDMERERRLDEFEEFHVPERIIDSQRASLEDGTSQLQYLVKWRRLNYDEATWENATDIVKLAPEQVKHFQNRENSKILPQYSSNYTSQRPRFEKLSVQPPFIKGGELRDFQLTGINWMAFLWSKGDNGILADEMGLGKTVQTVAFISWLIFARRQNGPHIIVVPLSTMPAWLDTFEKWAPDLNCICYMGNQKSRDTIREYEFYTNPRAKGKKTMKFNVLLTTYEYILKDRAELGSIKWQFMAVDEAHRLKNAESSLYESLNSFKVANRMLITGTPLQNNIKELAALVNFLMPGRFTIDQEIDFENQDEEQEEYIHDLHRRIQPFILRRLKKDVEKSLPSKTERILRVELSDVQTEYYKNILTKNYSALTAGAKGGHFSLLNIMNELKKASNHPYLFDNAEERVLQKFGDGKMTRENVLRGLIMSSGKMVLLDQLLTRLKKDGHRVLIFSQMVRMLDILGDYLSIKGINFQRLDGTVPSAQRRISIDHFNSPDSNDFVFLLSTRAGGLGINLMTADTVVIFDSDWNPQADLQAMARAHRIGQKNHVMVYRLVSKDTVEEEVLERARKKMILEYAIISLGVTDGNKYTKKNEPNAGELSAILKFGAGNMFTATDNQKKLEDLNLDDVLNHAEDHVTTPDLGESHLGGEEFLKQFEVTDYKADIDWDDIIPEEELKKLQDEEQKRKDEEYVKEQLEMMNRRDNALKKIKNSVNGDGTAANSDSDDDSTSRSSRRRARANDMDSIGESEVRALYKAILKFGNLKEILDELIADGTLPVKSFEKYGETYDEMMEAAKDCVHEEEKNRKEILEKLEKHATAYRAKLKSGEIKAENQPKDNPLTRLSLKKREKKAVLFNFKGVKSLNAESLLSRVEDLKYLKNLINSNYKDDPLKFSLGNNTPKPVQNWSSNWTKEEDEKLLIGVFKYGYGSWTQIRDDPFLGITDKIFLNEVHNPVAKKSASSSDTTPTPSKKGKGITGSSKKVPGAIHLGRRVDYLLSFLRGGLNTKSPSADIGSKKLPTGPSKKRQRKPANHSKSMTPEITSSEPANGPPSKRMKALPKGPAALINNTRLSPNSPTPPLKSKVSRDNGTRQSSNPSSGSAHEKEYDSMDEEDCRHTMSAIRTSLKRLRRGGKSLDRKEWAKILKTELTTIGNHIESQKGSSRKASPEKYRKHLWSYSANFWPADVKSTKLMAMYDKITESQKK
# Sequence of Sialic acid-binding Ig-like lectin 9 (Homo sapiens) (Q9Y336 whole entry): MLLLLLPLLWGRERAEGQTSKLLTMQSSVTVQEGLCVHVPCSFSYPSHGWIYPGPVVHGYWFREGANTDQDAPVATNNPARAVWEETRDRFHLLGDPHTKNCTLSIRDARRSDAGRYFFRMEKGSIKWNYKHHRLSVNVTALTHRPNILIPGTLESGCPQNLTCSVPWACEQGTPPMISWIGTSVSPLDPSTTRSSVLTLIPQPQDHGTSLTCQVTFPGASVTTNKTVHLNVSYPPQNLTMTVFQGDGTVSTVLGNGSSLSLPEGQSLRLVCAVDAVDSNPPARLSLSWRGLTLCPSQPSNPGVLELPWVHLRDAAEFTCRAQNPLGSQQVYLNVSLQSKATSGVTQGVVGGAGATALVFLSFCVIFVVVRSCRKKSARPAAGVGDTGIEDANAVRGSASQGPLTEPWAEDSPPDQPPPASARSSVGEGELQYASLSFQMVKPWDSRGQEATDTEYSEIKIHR
# Sequence of Protein translocase subunit SecA (Escherichia coli (strain K12)) (P10408 whole entry): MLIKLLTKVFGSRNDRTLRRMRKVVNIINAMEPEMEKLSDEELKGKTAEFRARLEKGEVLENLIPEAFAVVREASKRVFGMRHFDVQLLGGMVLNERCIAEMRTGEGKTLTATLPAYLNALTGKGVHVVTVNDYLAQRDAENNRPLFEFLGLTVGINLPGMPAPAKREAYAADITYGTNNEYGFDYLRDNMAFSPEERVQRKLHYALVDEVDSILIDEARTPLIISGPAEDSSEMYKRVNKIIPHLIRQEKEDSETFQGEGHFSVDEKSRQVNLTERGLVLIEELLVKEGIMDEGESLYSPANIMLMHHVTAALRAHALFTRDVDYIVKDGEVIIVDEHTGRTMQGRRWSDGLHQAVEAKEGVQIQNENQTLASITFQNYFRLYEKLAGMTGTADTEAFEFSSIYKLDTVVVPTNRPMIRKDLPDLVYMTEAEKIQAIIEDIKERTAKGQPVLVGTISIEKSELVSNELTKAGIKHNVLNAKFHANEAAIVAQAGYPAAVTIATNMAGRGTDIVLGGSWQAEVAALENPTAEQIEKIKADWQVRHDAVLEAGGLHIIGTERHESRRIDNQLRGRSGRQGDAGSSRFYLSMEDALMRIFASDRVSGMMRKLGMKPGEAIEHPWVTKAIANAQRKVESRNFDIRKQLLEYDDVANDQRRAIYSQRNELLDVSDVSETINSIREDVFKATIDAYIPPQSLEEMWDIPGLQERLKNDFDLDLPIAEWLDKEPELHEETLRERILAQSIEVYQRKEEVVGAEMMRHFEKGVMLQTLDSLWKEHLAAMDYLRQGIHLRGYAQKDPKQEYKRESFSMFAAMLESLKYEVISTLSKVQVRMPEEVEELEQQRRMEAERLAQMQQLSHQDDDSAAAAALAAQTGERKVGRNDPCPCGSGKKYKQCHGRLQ
SMILES,Percent Effect [1] [%],Percent Effect [2] [%],Percent Effect [3] [%],Percent Effect [4] [%],Percent Effect (Trypanosoma cruzi) [%],Percent Effect [5] [%],Percent Effect [6] [%],Percent Effect (Homo sapiens) [%],Percent Effect [7] [%],Percent Effect [8] [%],Percent Effect [9] [%]
COc1cnc(N2CCC(Oc3ccccc3OC)(C(=O)O)CC2)nc1,-5.13,11,0.422,4.04,0.595,-2,8.99,-4.79,5.21,8.64,-4.67
Cc1nc(C)n(C2CCCN(C(=O)c3ccc(N(C)C)nn3)C2)n1 (configuration not stated),-1.66,-5.2,4.94,-6.86,7.35,-0.632,6.06,-42.5,2.86,0,-16.9
CC(C)(C)c1cnc(CN2CCC(c3ccnn3CCO)CC2)o1,-2.61,2.53,7.52,9.51,7.46,-3.42,-3.69,20.2,3.45,11.4,-1.55
Cc1cn2c(n1)CCC(NC(=O)c1cc(C(C)C)no1)C2 (configuration not stated),-4.48,10.4,2.99,6.7,1.67,1.05,4.93,3.25,6.67,14.1,-23
CC(=O)N1CCC[C@H]1C(=O)NCCOc1cccc(Cl)c1,-0.692,7.79,-8.32,-3.36,4.31,4.98,13.7,12.4,6.8,24.4,-9.94
Cc1cnn(CCNCc2csc(C)n2)c1,-1.46,-5.33,-1.53,-3.7,-0.876,-2.6,7.5,1.61,3.83,6.17,0.841
CCS(=O)(=O)N1CCC(c2nc3ccc(-c4ccccc4)cn3n2)CC1,-0.159,-2.74,-1.18,0.509,5.75,0.399,10,-3.81,-24,8.64,2.57
CCN(Cc1ccc2c(c1)OCO2)C(=O)NC(C)Cn1cccn1 (configuration not stated),-2.99,20.8,2.96,-4.68,-5.43,1.42,8.78,5.38,4.85,14.6,-8.47
c1cncc(OCc2noc3c2CN(Cc2ccoc2)CC3)c1,-1.69,22.7,-8.08,-0.376,3.93,-2.99,22.7,8.21,5.29,15.4,-11.2
Cn1cnnc1C1CCN(C(=O)CCCOc2ccccc2F)CC1,-5.06,10.4,-2,4.13,-7.87,4.98,2.53,14.2,3.88,7.32,-2.08
CN(C)Cc1ccnc(C2CCCN2Cc2cc[nH]n2)n1 (configuration not stated),-6.5,-6.76,10.3,-1.81,-1.78,-1.16,6.08,-0.845,3.23,3.9,1.51
CCCN(C)C(=O)c1ccc2c(c1)[nH]c(=O)n2CCOCC,-5.32,2.7,-7.14,42,8.11,2.38,9.65,-3.55,2.65,17.1,-9.7
Nc1nc2c(c(=O)[nH]1)CCN(C(=O)c1cccc3nccnc13)C2,-2.43,10.4,-11.5,9.88,2.46,-12.4,20.6,-5.63,4.3,8.64,-0.6
CCn1c(CN2CCCN(C(=O)OC)CC2)nc2c(F)cccc21,-2.85,15.8,-5.17,7.02,-3.95,8.81,9.69,-5.04,6.37,12.2,-4.43
Cc1ccc(C(=O)N2CCC3(CC2)CC(c2ccccc2)C(=O)N3)cn1 (configuration not stated),0.117,18.7,-5.79,-1.61,1.93,-48.9,18.1,4.12,1.04,27.5,-17.9
Cc1noc(C)c1CN1C[C@@H]2COC[C@H](C(=O)N3CCCCO3)[C@@H]2C1,-5.77,8,8.79,-0.115,-5.12,-1.17,7.31,3.63,6.38,8.97,-0.163
CC(C)c1nc(CN(C)C2CCN(CC(F)(F)F)C2)no1 (configuration not stated),-5.29,5.48,-3.78,-4.08,-0.588,2.73,6.57,-2.57,4.3,10,-1.35
Cc1cc(C(F)(F)F)nn1C(C)C(=O)Nc1ccncc1 (configuration not stated),-1.07,25.3,-4.73,-5.25,-0.982,-12.2,8.87,13.8,2.12,12.8,-9.26
O=C(C1CCCC1)N1CCN(Cc2nc(-c3ccco3)no2)CC1,-5.54,13.5,-5.37,16,3.99,-1.29,3.23,19.1,4.95,15.8,-4.84
Cc1cnn(C2CCCN(C(=O)c3ccc(N(C)C)nn3)C2)c1 (configuration not stated),-3.44,15.6,1.44,-3.44,-5.62,-2.85,-1.01,33.7,4.85,12.2,-8.48
CCOc1ccc(NC(=O)c2cnc(N3CCCC3)nc2C)cc1,-4.12,5.2,-3.01,-0.674,1.48,3.23,5.22,11.8,4.23,16.7,-8.66
c1cn(Cc2nnc(C3CCN(c4nccs4)CC3)n2C2CC2)cn1,-3.22,16,0.541,19.9,4.77,13,9.59,7.24,7.1,8.64,90.7
